For 4 compounds, AC50 and outcome results are on record in PubChem BioAssay AID2283179 (EPA ToxCast).

As a reminder, the AC50 is the concentration at which the activity in the assay is half-maximal.

Results filed as inconclusive are left out. Calls of active or inactive are those of the source. Rule for the calls: active = hit-call score of the fitted dose curve at least 0.9, where 1 is the maximum; inconclusive = response in the unintended direction; inactive = score below 0.9.

Sequence of human Microtubule Affinity Regulating Kinase 1 (MARK1), MARK1 (gene 4139) (Q9P0L2 whole entry, looked up): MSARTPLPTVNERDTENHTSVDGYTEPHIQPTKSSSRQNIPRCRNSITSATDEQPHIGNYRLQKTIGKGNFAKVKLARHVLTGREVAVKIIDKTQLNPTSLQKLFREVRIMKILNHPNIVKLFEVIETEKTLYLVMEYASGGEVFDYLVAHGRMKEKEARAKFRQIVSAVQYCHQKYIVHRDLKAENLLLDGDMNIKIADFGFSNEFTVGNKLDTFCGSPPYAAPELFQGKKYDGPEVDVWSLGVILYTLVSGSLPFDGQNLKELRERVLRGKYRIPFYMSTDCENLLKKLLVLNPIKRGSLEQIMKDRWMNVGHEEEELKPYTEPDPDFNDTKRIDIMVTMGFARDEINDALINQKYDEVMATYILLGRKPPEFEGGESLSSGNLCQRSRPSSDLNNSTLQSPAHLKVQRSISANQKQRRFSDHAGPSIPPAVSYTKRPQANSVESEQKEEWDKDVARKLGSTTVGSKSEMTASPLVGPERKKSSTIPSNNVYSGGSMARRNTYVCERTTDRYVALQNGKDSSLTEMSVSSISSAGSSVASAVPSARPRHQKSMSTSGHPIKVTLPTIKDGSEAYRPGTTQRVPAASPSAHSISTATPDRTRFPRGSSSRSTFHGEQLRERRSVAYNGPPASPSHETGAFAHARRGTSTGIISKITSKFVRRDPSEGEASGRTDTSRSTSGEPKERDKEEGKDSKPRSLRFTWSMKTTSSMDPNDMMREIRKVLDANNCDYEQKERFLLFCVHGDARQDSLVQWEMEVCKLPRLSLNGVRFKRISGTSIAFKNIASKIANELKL

The assay concerns the target human Microtubule Affinity Regulating Kinase 1 (MARK1), MARK1 (gene 4139) (UniProt Q9P0L2). The assay is described as follows: NVS_ENZ_hMARK1: NovaScreen (NVS) Enzymatic Assay for human Microtubule Affinity Regulating Kinase 1 (MARK1). How it is done:
NVS_ENZ_hMARK1 is a biochemical, single-readout assay that uses extracted gene-proteins in a cell-free assay. Measurements were taken 1 hour after chemical dosing in a 384-well plate.NVS_ENZ_hMARK1 is one of one assay component(s) measured or calculated from the NVS_ENZ_hMARK1 assay. It is designed to make measurements of enzyme activity, a form of enzyme reporter, as detected with fluorescence intensity signals by Fluorescence and electrophoretic mobility shift technology.Data from the assay component NVS_ENZ_hMARK1 was analyzed into 1 assay endpoint. This assay endpoint, NVS_ENZ_hMARK1, was analyzed in the positive analysis fitting direction relative to DMSO as the negative control and baseline of activity. Using a type of enzyme reporter, loss-of-signal activity can be used to understand changes in the enzymatic activity as they relate to the gene MARK1. Furthermore, this assay endpoint can be referred to as a primary readout, because this assay has produced multiple assay endpoints where this one serves a enzymatic activity function. To generalize the intended target to other relatable targets, this assay endpoint is annotated to the kinase intended target family, where the subfamily is serine/threonine kinase.
Binding assays used specific radioligands (tritiated, iodinated) with non-radioactive competitive displacement ligands in agonist or antagonist protocols (as indicated) and various reference compounds and inhibitors to titrate specific binding to receptors and transporters. Most enzyme assays (CYPs, kinases, phosphatases, proteases, HDACs) used recombinant protein and specific substrates (fluorescence mostly, some colorimetric and radioactive) and inhibitors, followed by a biochemical separation of substrate and product. All assays for the biochemical HTS were initially run in duplicate at a single concentration (10 uM for CYP450 assays and 25 uM for all others). Assay-chemical combinations meeting a pre-defined threshold (e.g., 30% inhibition and other criteria defined below) were then run in singleton concentration-response format with maximum concentration of 20 uM for CYPs and 50 uM for all others. Each assay was run with positive and negative controls, and concurrent controls on every plate. The follow-up (secondary) screen tested active chemical-pairs in concentration series, as well as a few additional assays not tested in the primary screen, some selected negative inactives, and several cases re-run in the concentration series for confirmatory purposes.
Turning to `S=C([S-])NCCNC(=S)[S-].[Mn+2]`, the concentration at half-maximal activity (AC50) is 406 nM (active). Take `S=C(S)NCCNC(=S)S.[Mn+2].[S-]C([S-])=NCCN=C([S-])[S-].[Zn+2]`: the AC50 is 1380 nM (active).

`O=C(Nc1ccc([N+](=O)[O-])cc1Cl)c1cc(Cl)ccc1O`: the compound was classed as inactive. Consider `O=C(O)C1(C(=O)Nc2ccc(Cl)cc2Cl)CC1`, for which the concentration at half-maximal activity (AC50) is 7850 nM (active).
